Data as given in the supplement of paper PMC9254222.
Whole data set: some 1,100 compounds, median “Wnt reporter firefly/Renilla luciferase ratio relative to plate median” near 1.1, cut for the highest 2% near 1.6. This is one part of a sample in which the highest values are shown more often than they occur.

Test system: HEK293T (UBE3A T485A transfected, BAR Wnt reporter)
Experiment: Wnt reporter firefly/Renilla luciferase ratio relative to plate median (fold (linear ratio)); higher = more Wnt/beta-catenin reporter activation
Conditions: 24 h
Outline: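 Wnt activity (firefly/Renilla ratio) and cell health (raw Renilla) were read with Dual-Glo luciferase and median-centred plate by plate. HEK293T cells, at 4500 cells/well in white 384-well plates with DMEM plus 10% FBS at 37°C and 5% CO2, carried a transfected BAR firefly luciferase Wnt reporter, TK-Renilla and an expression plasmid. The chemicals were applied by robot at 0.01–100 uM for 24 h, beginning four hours after transfection, and results were averaged across four biological replicates.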

Structure (SMILES) | Wnt reporter firefly/Renilla luciferase ratio (concentration: 0.01 uM) | Wnt reporter firefly/Renilla luciferase ratio (concentration: 0.1 uM) | Wnt reporter firefly/Renilla luciferase ratio (concentration: 1 uM) | Wnt reporter firefly/Renilla luciferase ratio (concentration: 10 uM) | Wnt reporter firefly/Renilla luciferase ratio (concentration: 100 uM)
CCOP(=S)(OCC)Oc1nc(Cl)c(Cl)cc1Cl [Chlorpyrifos] |  | 1.11 | 1.01 | 0.926 | 1.12
Cc1cccc([N+](=O)[O-])c1 [3-Nitrotoluene] |  | 1.02 | 1.03 | 0.836 | 1.17
Clc1ccc(Cl)c(Cl)c1 [1,2,4-Trichlorobenzene] |  | 0.911 | 0.886 | 1.04 | 1.57
CCON=C(CC)C1=C(O)CC(c2c(C)cc(C)cc2C)CC1=O (configuration not stated) [Tralkoxydim] | 1.14 | 1.54 | 1.03 | 1.05 | 0.67
CC(=O)N=C1C=CC(=O)C=C1 | 0.925 | 1.17 | 1 | 0.923 | 1.08
CC1(C)C(C=C(Cl)Cl)C1C(=O)OCc1cccc(Oc2ccccc2)c1 (configuration not stated) [Permethrin] | 0.82 | 0.873 | 1.11 | 1.19 | 0.865
Nc1ccc(Cl)cc1 [4-Chloroaniline] |  | 1.15 | 1.08 | 0.914 | 0.367
CC(C)N(C(=O)COc1nnc(C(F)(F)F)s1)c1ccc(F)cc1 [Flufenacet] | 0.973 | 0.746 | 0.898 | 0.605 | 0.254
CCc1nn(C)c(C(=O)NCc2ccc(C(C)(C)C)cc2)c1Cl [Tebufenpyrad] | 0.583 | 0.632 | 0.279 | 0.218 | 0.51
Clc1nc(Cl)nc(Nc2ccccc2Cl)n1 [Anilazine] | 0.958 | 0.926 | 1.15 | 1.18 | 1.07
Cc1cc(C)cc(C)c1 [1,3,5-Trimethylbenzene] |  | 1.01 | 1.15 | 1.05 | 1.12
CO/N=C(/C1=NOCCO1)c1ccccc1Oc1ncnc(Oc2ccccc2Cl)c1F [Fluoxastrobin] | 1.16 | 1.27 | 0.946 | 0.315 | 1.23
CCC(=NOC/C=C/Cl)C1=C(O)CC(C2CCOCC2)CC1=O (configuration not stated) [Tepraloxydim] | 0.655 | 0.79 | 1.12 | 1.08 | 1.18
CC(C)(C)CC(C)(C)c1ccc(O)cc1 [4-(1,1,3,3-Tetramethylbutyl)phenol] |  | 1.03 | 0.968 | 1.15 | 0.935
CCCCCCCCCc1ccc(O)cc1 [4-Nonylphenol] |  | 0.995 | 0.971 | 1.16 | 0.953
CS(=O)(=O)c1cc(C(F)(F)F)ccc1C(=O)c1cnoc1C1CC1 [Isoxaflutole] | 1.11 | 1.4 | 1.02 | 1.36 | 1.45
CCC(=O)Nc1ccc(Cl)c(Cl)c1 [Propanil] | 1.31 | 1.71 | 0.955 | 1.25 | 0.294
CC(C)(OOC(C)(C)c1ccccc1)c1ccccc1 [Dicumyl peroxide] |  | 1.15 | 0.998 | 0.968 | 1.39
c1cc2ccc3cccc4ccc(c1)c2c34 [Pyrene] |  | 1.09 | 0.96 | 1.05 | 0.354
O=C(Nc1ccccc1)Nc1ccnc(Cl)c1 [Forchlorfenuron] | 1.1 | 1.16 | 0.957 | 0.694 | 
CCOc1cccc([C@]2(N3CCN(c4ccccc4)CC3)CC[C@@H](C)CC2)c1.CS(=O)(=O)O |  | 1.38 | 0.926 | 1.05 | 1.12
CCC(C)n1c(=O)[nH]c(C)c(Br)c1=O (configuration not stated) [Bromacil] | 0.919 | 1 | 0.995 | 0.904 | 0.896
N#Cc1c(Cl)c(Cl)c(Cl)c(C#N)c1Cl [Chlorothalonil] | 0.876 | 0.784 | 1.16 | 0.725 | 
CCCCCCCCCc1ccc(O)cc1 [4-Nonylphenol, branched] |  | 1.17 | 1.09 | 0.969 | 1.71
